Experimental data: PubChem BioAssay (NCATS)
Inconclusive results are not listed. The source made the active and inactive calls. Calls come from the whole dose curve.

The compounds below were run against Vitamin D3 receptor (Homo sapiens) (UniProt P11473) (assay: qHTS assay for small molecule antagonists of vitamin D receptor signaling (AID 588541;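 note: receptor activated by calcitriol during compound treatment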)). Conditions: HEK293T VDR-UAS-bla, beta-lactamase ratio, antagonist mode; series mostly up to 76.7 µM.
Vitamin D3 receptor (Homo sapiens), sequence (P11473 whole entry, looked up): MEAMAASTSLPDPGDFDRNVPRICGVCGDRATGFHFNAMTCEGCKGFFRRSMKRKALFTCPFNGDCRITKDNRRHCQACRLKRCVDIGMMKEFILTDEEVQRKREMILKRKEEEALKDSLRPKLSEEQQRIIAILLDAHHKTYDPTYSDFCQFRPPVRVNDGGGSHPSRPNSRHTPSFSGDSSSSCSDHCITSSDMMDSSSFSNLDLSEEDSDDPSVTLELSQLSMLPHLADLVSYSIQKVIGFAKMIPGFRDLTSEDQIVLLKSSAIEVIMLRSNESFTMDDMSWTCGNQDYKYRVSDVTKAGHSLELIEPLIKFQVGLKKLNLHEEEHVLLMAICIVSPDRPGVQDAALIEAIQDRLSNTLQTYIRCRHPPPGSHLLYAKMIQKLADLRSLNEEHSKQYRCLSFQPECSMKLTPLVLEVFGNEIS
Description: NIH Chemical Genomics Center [NCGC]
U.S. Environmental Protection Agency [EPA]
National Institutes of Environmental Health Sciences [NIEHS]
National Toxicology Program [NTP]
The Vitamin D receptor (VDR) is a member of nuclear hormone receptor superfamily and it plays a critical role in calcium homeostasis and bone metabolism. It plays a role in inducing cell differentiation, inhibiting cell growth and in thrombogenicity. So, VDR that mediates these effects represents a pharmacological target in prevention and treatment of hyperproliferative malignancies, such as cancer and psoriasis, cardiovascular, immunological, inflammatory and renal diseases etc.
NCGC Assay Protocol Summary
Using a beta-lactamase reporter-gene under control of Vitamin D receptor (VDR) response element, a cell-based assay [GeneBLAzer (VDR -UAS-bla assay developed by Invitrogen] was used to measure VDR ligands signaling. GeneBLAzer VDR -UAS-bla HEK293T cells were used with assay medium containing 2% charcoal-stripped FBS. The assay was performed in clear bottom black Greiner 1536-well plates. Library compounds were measured for their ability to inhibit the reporter gene activity. Compounds were screened in a titration series in 1536-well format. The fluorescence intensity (405 nm excitation, 460/530 nm emission) was measured using an EnVision plate reader. Data was normalized relative to 1-alpha,25-Dihydroxy vitaminD3 control (50 nM, 100%) and DMSO only wells (basal, 0%). Concentration-response titration points for each compound were fitted to the Hill equation yielding concentrations of half-maximal inhibition (IC50) and maximal response (efficacy) values.
qHTS protocol for VDR beta-lactamase assay in antagonist mode
[Step] [Parameter] [Value] [Description]
1. Reagent; 5 uL; 2000 cells/well
2. Incubation; 37 C for 5 hrs
4. Controls (DMSO); 23 nL,
5. Agonist (Stimulator); 1uL; 1-alpha,25-Dihydroxy vitaminD3 at 50 nM and 3 nM final concentrations
6. Incubation; 37 C for 16 hrs
7. Detection reagent; 1 uL of CCF4-dye
8. Incubation; RT for 2 hrs
9. Detection; Fluorescence; Envision plate reader
For NCCNCCNCCN, the outcome was “inactive”. For CN(C)CCOC(C)(c1ccccc1)c1ccccn1 (stereo not drawn), the outcome was “inactive”. In the case of CC(O)CN(CCN(CC(C)O)CC(C)O)CC(C)O (stereo not drawn), the outcome is reported as “inactive”. With COc1ccccc1O the outcome was “inactive”. NCCNCCNCCNCCN was tested, and the outcome was “inactive”. In the case of Cc1cc(CC(=O)O)n(C)c1C(=O)c1ccc(Cl)cc1, the outcome is reported as “inactive”. For CC(O)COc1ccccc1 (stereo not drawn), the outcome was “inactive”. In the case of CC1=C(/C=C/C(C)=C/C=C/C(C)=C/C(=O)O)C(C)(C)CCC1, the outcome is reported as “inactive”. In the case of CCCCC(CC)COC(=O)c1ccccc1O (stereo not drawn), the outcome is reported as “inactive”. With NC(=O)c1ncn([C@@H]2O[C@H](CO)[C@@H](O)[C@H]2O)n1 the outcome was “inactive”. For CNC(=O)Oc1ccc2c(c1)[C@]1(C)CCN(C)[C@@H]1N2C, the outcome was “inactive”. In the case of Nc1ccc(S(=O)(=O)Nc2nccs2)cc1, the outcome is reported as “inactive”. In the case of Cc1cccc(Nc2cc(Cl)nc(SCC(=O)O)n2)c1C, the outcome is reported as “inactive”. CN(C)CCC=C1c2ccccc2CCc2ccccc21 was tested, and the outcome was “inactive”. O=S(=O)(O)NC1CCCCC1 was tested, and the outcome was “inactive”. With NC(=O)N/N=C/c1ccc([N+](=O)[O-])o1 the outcome was “inactive”. In the case of [Cl][In]([Cl])[Cl], the outcome is reported as “inactive”. With CCCCCCCCCCCCOS(=O)(=O)O the outcome was “inactive”. CN(C)CCCN1c2ccccc2Sc2ccc(Cl)cc21 was tested, and the outcome was “inactive”. With CC12CCC(CC1)C(C)(C)O2 the outcome was “inactive”. With CC1(C)[C@@H]2CC[C@@]1(C)C(=O)C2 the outcome was “inactive”. In the case of Oc1cccc(O)c1, the outcome is reported as “inactive”. CCCCOC(=O)c1ccc(O)cc1 was tested, and the outcome was “inactive”.
